PubChem BioAssay (NCI)
This is part of a sample that, as a whole, favours compounds with a hit. Of some 83,000 tested, about 20% had one in any assay.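 Compound tested at a single concentration for 48 hours in 96-well plates; a percent growth value below 10 was scored as active.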 Calls of active or inactive are those of the source.

Tested on: SR leukemia
Assay: NCI-60 one-dose screen, 48 h (100 = growth as untreated, 0 = no growth, -100 = all killed)
Settings: 10 µM unless noted

Structure (SMILES) | growth
Cc1cc(S(=O)(=O)/N=C(\N)n2nc(C)c(C)c2C)c(SCc2ccccc2)cc1Cl | 65.8% (inactive)
CS(=O)(=O)Nc1cncc(-c2ccc3ncnc(Nc4cncc(Cl)c4)c3c2)c1 | 87.9% (inactive)
CC(C)(Sc1cc(C(C)(C)C)c(OC(=O)CCCC(=O)O)c(C(C)(C)C)c1)Sc1cc(C(C)(C)C)c(OC(=O)CCCC(=O)O)c(C(C)(C)C)c1 | 61.6% (inactive)
COc1cc2c(c(OC)c1OC)CCC(c1cccc(NC(=O)c3ccc(Br)cc3)c1)O2 (stereo not given) | 35% (inactive)
COc1ccc(CNc2c3ccccc3nc3ccccc23)cc1 | 6.96% (active)
N#CSc1c[nH]c2cccc(/C=C/C(=O)/C=C(/C=C/c3cccc4[nH]cc(SC#N)c34)OB(F)F)c12 | 6.43% (active)
CC1=NC2=Nn3c(c4cnn(-c5ccccc5)c4n/c3=N\N)NN2C(c2ccccc2)=C1 | 99.6% (inactive)
COc1ccc(\C=N/N=C(N)/C(N)=N\N=C/c2ccc(OC)cc2)cc1 | 46.9% (inactive)
NC(=O)c1cccc(-n2ccc3cc(NC(=O)c4ccc(N5CCOCC5)c(C(F)(F)F)c4)ccc32)n1 | 26.5% (inactive)
COc1ccc(-c2nc3cc(C(=O)NCc4ccccc4)ccc3n2C2CCCCC2)cc1 | 43.8% (inactive)
CN(C)CC(C)(C)C(=O)/C=C/c1ccccc1 | -16.5% [25 µM] (active)
C=CCn1c(SCC(=O)Nc2ccc(C(=O)/C=C/c3ccc(Cl)cc3)cc2)nnc1-c1ccc(Br)cc1 | 70.7% (inactive)
Cc1cn(-c2cc(NC(=O)c3cccc(C#Cc4cccc5[nH]nc(N)c45)c3)cc(C(F)(F)F)c2)cn1 | 28.3% (inactive)
Oc1c(I)cc(I)cc1CNCCN(Cc1ccccn1)Cc1ccccn1 | -9.62% (active)
C=CC[Se]C(=O)Cc1c(C)n(C(=O)c2ccc(Cl)cc2)c2ccc(OC)cc12 | 2.02% (active)
CCC(=C(c1ccc(OCCN2CCCCC2)cc1)c1ccc(OCCN2CCCCC2)cc1)c1ccc(Cl)cc1 | -49% (active)
Cc1ccc(/C=C2\COc3ccc(O)cc3C2=O)cc1 | 12.7% (inactive)
COc1cc2nc3cc([N+](=O)[O-])ccc3c(NCCNCC(C)O)c2cc1OC (stereo not given) | -17.9% (active)
O=C(NNC(=O)c1ccc(NC(=O)c2ccccn2)cc1)Nc1ccc([N+](=O)[O-])cc1 | 109% (inactive)
O=C(Nc1ccc(Oc2cccc(F)c2)c(Cl)c1)c1cccnc1 | 23.8% (inactive)

Structure (SMILES) | growth
CCCc1c(OC(=O)c2ccccc2)nc2[nH]c(=O)sc2c1C | 115% (inactive)
CCCCCN1C(=O)/C(=c2\sc3n(c2=O)C2C(NN=3)N(CC)C(=O)N2CC)c2ccccc21 (stereo not given) | 1.69% (active)
CCOC(=O)c1cc(C)n(-c2ccc(C(=O)O)cc2)c1C | 75.5% (inactive)
O=C1NC(=O)C(Cc2ccc(OCc3ccc(-c4ccc(Cl)cc4Cl)cc3)cc2)S1 (stereo not given) | 29.3% (inactive)
CC/C=C\C[C@H](O)C/C=C1/C(=O)C=C[C@@H]1C/C=C\CCCC(=O)N(C)C | 6.2% (active)
NC(=O)CSc1oc(-c2ccccc2)nc1S(=O)(=O)c1ccc(Br)cc1 | 79.3% (inactive)
COc1cc(-c2nccc3[nH]c(-c4ccc5cc[nH]c5c4)nc23)cc(OC)c1OC | -4.95% (active)
Cc1nc2sc(C(=O)Nc3cccc(Br)c3)c(N)c2cc1C(O)c1ccccc1 (stereo not given) | 13.4% (inactive)
CC(C)c1ccc(Cc2cnc(NC(=O)c3cc(Br)cs3)s2)cc1 | 16.8% (inactive)
Cc1ccc(-c2nc([P+](c3ccccc3)(c3ccccc3)c3ccccc3)c(S(=O)(=O)c3ccc(C)cc3)o2)cc1 | -10.9% (active)
COC(CC(F)F)c1cn(S(=O)(=O)c2ccc(C)cc2)c2ccccc12 (stereo not given) | 12.2% (inactive)
Cc1ccc(C[P+](c2ccccc2)(c2ccccc2)c2ccccc2)cc1 | -3.87% (active)
Cn1cc(-c2nonc2-c2cn(C)c3ccccc23)c2ccccc21 | 16% (inactive)
CC1=C2[C@@H](CC1)[C@]1(C)O[C@@](C(C)C)(C[C@H]1OC(=O)[C@H](C)O)[C@H]2OC(=O)/C=C/c1ccccc1 | 71.9% (inactive)
Cc1c(-c2ccc(O)cc2)n(Cc2ccc(OCCN3CCCCCC3)cc2)c2ccc(O)cc12 | 1.53% (active)
CCOC(=O)C(=O)C(C(=O)OCC)c1ccccc1 (stereo not given) | 94.7% (inactive)
CS(=O)(=O)c1ccc(-c2cnn3ccc(-c4cccc(S(=O)(=O)C5CC5)c4)nc23)cc1 | 49.3% (inactive)
O=S(=O)(NCCNc1nccc(-c2c(-c3ccc(F)c(O)c3)nc3occn23)n1)c1ccc(Cl)cc1 | 75.8% (inactive)
Nc1n[nH]c2cccc(C#Cc3cccc(NC(=O)c4cc(F)cc(C(F)(F)F)c4)c3)c12 | 60.5% (inactive)
N#Cc1nc(-c2ccc(F)cc2)oc1S(=O)(=O)N1CCOCC1 | -5.89% (active)
